Assay outcomes: PubChem, National Center for Advancing Translational Sciences (NCATS)
Only some compounds are listed: those with a hit (about 8.1% of all), similar ones and a draw of the others.
KB-3-1 tox = KB-3-1 parental cell cytotoxicity | Potency, µM (highest dose often 46.1 µM), most hits filed as cytotoxic | AID 1347075 | KB-3-1 viability, CellTiter-Glo ATP luminescence, 72 h | 400,000 compounds, 1.4% hits; note: % is set by controls: 0 for no effect and ±100 for the full control effect; nearly all actives have a fitted effect of over 60% in size
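KB-3-1 cells, DMEM (no phenol red) + 10% FBS; compound by pin transfer, 72 h, 37 °C. Readout: CellTiter-Glo luminescence after 10 min. Data normalized, curve-fitted.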
KB-V1 MDR tox = kills drug-selected multidrug resistant KB-V1 cells; KB-V1 MDR cells viability, CellTiter-Glo, 72 h; Potency, µM (top dose mostly 46.1 µM), usual class: cytotoxic; 400,000 compounds, 3.4% hits; AID 1347076; note: % is set by controls: 0 for no effect and ±100 for the full control effect; nearly all actives have a fitted effect of over 60% in size
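Following 72 h at 37 degrees C with compound, KB-V1 cell viability was read by CellTiter-Glo luminescence, medium being phenol-red-free DMEM plus 10% FBS; concentration-response parameters came from normalized, curve-fitted qHTS data.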
MCF10A rereplic = induces DNA re-replication in MCF 10a normal breast cells. MCF 10A DNA re-replication, Hoechst nuclear intensity, 48 h. Potency, µM (titrated, usually from 46.1 µM), without a hit: at the highest dose activity, positive = re-replication, hits mostly activators. 350,000 compounds, 2.9% hits. AID 624296; note: % of control where 0% means no effect; nearly all actives have a fitted effect of over 50% in size
ELG1 repair inh = inhibitors of ELG1-dependent DNA repair in HEK293T cells; 330,000 compounds, 2.3% hits; Potency, µM (series often up to 46.1 µM), without a hit: top-dose activity change, negative = inhibition, most hits filed as inhibitors; HEK293T ELG1-luciferase reporter, luminescence, 16 h; DNA damage induced by 5-fluorouridine; AID 504467; note: % is set by controls: 0 for no effect and ±100 for the full control effect; nearly all actives have a fitted effect of over 55% in size
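Cells (2,000 per well) received 5-fluorouridine plus test compound or DMSO and were incubated 16 hr at 37 °C, 5% CO2. Luciferase activity was read by luminescence 30 min after ONE-Glo addition; signal suppression marked inhibition of damage-induced ELG1 function.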
SW480 rerep = inducers of DNA re-replication in SW480 colon cancer cells. SW480 DNA re-replication, Hoechst DNA content imaging, 48 h. Potency, µM (doses to about 46.1 µM), inactives show at the top dose re-replication activation, actives largely listed as activators. 340,000 compounds, 1.8% hits. AID 624297; note: % of control where 0% means no effect; nearly all actives have a fitted effect of over 55% in size
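Treated cells incubate 48 hr (37 C, 5% CO2), are stained 40 min with Hoechst, and nuclear fluorescence is enumerated; a rise in nuclei with high DNA signal marks re-replication.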
Active calls of the source: *; i = inactive; u = inconclusive; x = no result shown; ! = not confirmed by another sample. Calls come from the whole dose curve; as a rule, active = well fitted curve in the direction sought with a large enough effect; inconclusive = small, poorly fitted or top-dose-only effect, or another doubt; inactive = no such curve, though single readings can be large; an effect the other way counts as inactive or inconclusive. Potency is the fitted concentration of half-maximal effect.

SMILES	KB-3-1 tox	KB-V1 MDR tox	MCF10A rereplic	ELG1 repair inh	SW480 rerep
CCOC(=O)c1c(NC(=O)Nc2ccc(C)cc2)sc2c1CCN(C)C2	i	i	u	2.8%	18.4µM*
CCCC(=O)Nc1nnc(SCc2cc(=O)c3cc(C)ccc3[nH]2)s1	i	i	x	x	x
CCN1CCN(c2ccc(S(=O)(=O)N3CCCCC3)cc2NC(=O)c2ccc([N+](=O)[O-])o2)CC1	u	u	u	u	7.31µM*
O=C(NCC1CC1)c1ccc(-c2cn[nH]c2)c2ccoc12	i	i	x	x	x
O=C(Nc1cccc(-c2cn3ccccc3n2)c1)C1CC1	u	18.4µM*	u	u	-7.0%
Nc1ccc(-c2nc3ncccc3o2)cc1	i	u	6.6%	u	-6.7%
CC(C)OCCCNC(=O)CCCN1C(=O)CCn2nc(-c3cccn3C)cc21	i	i	x	x	x
CCOC(=O)[C@]12CCC=C1N(Cc1ccc3c(c1)OCO3)C(=O)[C@H](CC(=O)N1CCN(C(=O)c3ccco3)CC1)C2	i	i	x	x	x
O=C(N/N=C/c1ccc(-c2ccc(Cl)c(C(=O)O)c2)o1)c1cc2c(ccc3ccccc32)o1	i	i	20.6µM*	5.3%	u
CCCn1nc(C(=O)Nc2cc(OCC)c(N3CCOCC3)cc2OCC)c2ccccc2c1=O	i	i	u	x	-5.0%
CCc1ccc(-c2cn3nc(C)c(C)nc3n2)cc1	i	18.4µM*	u	-1.4%	15.9%
CC1(CCc2ccccc2)NC(=O)N(CC(=O)Nc2ccc(OC(F)F)cc2)C1=O (stereo not given)	i	20.6µM*	3.6%	u	1.2%
CCOC(=O)c1c(NC(=O)COc2cccc3c2CCN(C)C3=O)sc2c1CCC2	i	u	u	18.4µM*	-4.3%
CCOc1ccc(-c2ccc(/C=C3/C(=N)N4C(C)=CSC4=NC3=O)o2)c([N+](=O)[O-])c1	i	u	u	25.9µM*	-5.4%
CN(CCCNC(=O)c1cc2c(Cl)nc3ccccc3c2s1)Cc1ccccc1	i	i	u	15.7%	20.6µM*
COc1ccc(NC(=O)CN(C)S(=O)(=O)c2ccc3[nH]c4c(c3c2)CCCC4)cc1Cl	i	i	x	x	x
CCN1C(=O)[C@H]2[C@@H](c3ccc(-c4ccccc4)cc3)N3CCC[C@@]3(C(=O)OC)[C@H]2C1=O	i	i	u	u	-18.4%
Cc1ccccc1NC1=C/C(=N\S(=O)(=O)c2cccs2)c2ccccc2C1=O	u	7.31µM*	u	3.66µM*	4.11µM*
CCOc1ccc(C2=CC(=O)C[C@H](c3ccc(OC)cc3)C2)cc1	i	i	-1.6%	u	-1.1%
O=c1c2c(-c3ccccc3)csc2ncn1/N=C/c1cccc([N+](=O)[O-])c1O	i	i	6.7%	-16.9%	u
CC[C@H]1C(=O)[C@@H](Cc2ccccc2)[C@@H]2CCN3C(=O)CCC[C@H]1[C@H]23	i	u	-3.8%	x	u
Cc1cc(NC(=O)c2ccccc2)n(-c2nc3ccccc3[nH]2)n1	i	i	7.5%	-9.1%	5.7%
N#Cc1ccc(C(=O)NCCCSc2ccccc2)cc1	i	i	2.2%	-4.4%	-16.6%
CCOC(=O)c1c(C)[nH]c(C(=O)N/N=C/c2ccc(OC)c(OC)c2)c1C	u	i	13.9%	-9.0%	u
C=CC(=O)Nc1cccc(Nc2nc(N[C@H]3CC[C@H](N(C)C)CC3)nc3c2ncn3C(C)C)c1	18.4µM*	i	u	x	u
CCn1c(C)nc2cc(C(=O)N/N=C/c3cccc(OC)c3O)ccc21	i	u	u	u	1.64µM*
CCOc1ccc(NC(=O)CC2C(=O)N(c3ccccc3)C(=O)N2CCc2cccs2)cc1 (stereo not given)	i	5.8µM*!	-1.2%	-24.3%	u
CCn1c(Cn2nnc(-c3ccccc3)n2)nnc1SCc1ccc(Cl)c(Cl)c1	u	23.1µM*	u	u	20.8%
CCN(CC(=O)NCc1cccs1)C(=O)CCCOc1ccc(C(C)(C)C)cc1	u	20.6µM*	15.6%	-9.3%	-1.3%
